Assay outcomes deposited in PubChem by National Center for Advancing Translational Sciences (NCATS).
An excerpt weighted towards active compounds, which were near 19% of everything screened.
HT1080 IDH1KD tx: kills HT-1080 cells with IDH1 knockdown | HT-1080 IDH1 knockdown viability, ATP luminescence, 48 h | Potency, µM (highest dose often 46.1 µM), usual class: cytotoxic | actives 2% (n = 360,000) | AID 686971
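Luminescent ATP read-out (CellTiter-Glo, 10 min at room temperature) after 48 h compound exposure at 37 °C gave viability of IDH1-knockdown HT-1080 cells. Activity was normalised to DMSO and cell-free wells, then fitted as concentration-response curves.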
IL1B secr inh: blocks inflammasome-driven IL-1 beta release; THP-1 LPS/ATP IL-1B secretion, AlphaLISA, 16 h; hits give low values; activity change, % at 57.5 µM; actives 4.7% (n = 360,000); AID 743279; in the data active = activity change below about -50%; inconclusive = mostly about -30% to -49%
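THP-1 cells pretreated 1 hr with compounds (up to 57.5 uM final), then stimulated with LPS (250 ng/mL final) plus ATP (1.25 mM final); secreted IL-1B measured by AlphaLISA after 16 hr, decreased signal indicating inhibition.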
TDP1 cell CPT: growth inhibition of DT40 Tdp1-/-;hTDP1 cells with camptothecin (screen for TDP1 inhibitors). chicken DT40 Tdp1-/-;hTDP1 cells + 20 nM CPT, ATP luminescence, 48 h. Potency, µM (highest dose often 46.2 µM), hits mostly inhibitors. actives 12% (n = 420,000); also: nearly all actives have a fitted effect of over 55% in size
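Chicken DT40 Tdp1-/- cells stably complemented with human TDP1 were seeded at 400 cells/well in medium containing 20 nM camptothecin, exposed to pin-transferred compounds, and grown at 37 °C for at least 48 hr. Viability was read as ATP luminescence.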
TDP1 cell noCPT: qHTS for Inhibitors of human tyrosyl-DNA phosphodiesterase 1 (TDP1): qHTS in cells in absence of CPT; Potency, µM (series often up to 46.2 µM), actives largely listed as inhibitors; DT40 Tdp1-/- hTDP1 cells, no CPT, ATP luminescence, 48 h; actives 15% (n = 420,000); AID 686978, 2013; also: nearly all actives have a fitted effect of over 55% in size
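Chicken DT40 Tdp1-/- cells complemented with human TDP1, screened without camptothecin (DMSO vehicle only), 400 cells/well. Compounds pin-transferred, cells incubated at 37 °C for at least 48 hr. Growth read as ATP-dependent luminescence (CellTiter-Glo, 30 min at RT).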
HT1080NT lethal: kills 2HG-producing HT-1080-NT fibrosarcoma cells; HT-1080-NT fibrosarcoma viability, CellTiter-Glo ATP luminescence, 48 h; Potency, µM (top dose mostly 46.1 µM), hits mostly cytotoxic; actives 1.6% (n = 360,000);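 also: NT is the 2HG producing partner of a matched IDH1 knockdown line; nearly all actives have a fitted effect of over 55% in size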
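A 48-hour cytotoxicity screen used HT-1080-NT cells plated 2 hours before compound delivery. ATP-based CellTiter-Glo luminescence measured viability, normalized to DMSO and no-cell controls.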
A number is an active result; 0 = inactive; ? = inconclusive; - = not tested or not shown; ! = a repeat was not active. Unless noted, calls follow the shape of the dose curve; as a rule, active = well fitted curve in the direction sought with a large enough effect; inconclusive = small, poorly fitted or top-dose-only effect, or another doubt; inactive = no such curve, though single readings can be large; an effect the other way counts as inactive or inconclusive.

SMILES | HT1080 IDH1KD tx | IL1B secr inh | TDP1 cell CPT | TDP1 cell noCPT | HT1080NT lethal
CSc1cc(-c2ccccc2)n(Cc2c(Cl)cccc2Cl)c(=O)c1C#N | 0 | 0 | 4.6µM | 3.3µM | 0
COC(=O)C1=Nc2ccccc2/C1=C\c1c(O)n(-c2cc(OC)ccc2OC)c(=O)[nH]c1=O | 0 | 0 | 0 | 0 | 0
Cc1cc(OCC(=O)N2CCC(C(=O)NCC(C)C)CC2)c2c3c(c(=O)oc2c1)CCCC3 | 0 | 0 | 0 | 13µM | 0
Cc1ccc(C)c(CN2C(=O)c3ccccc3Sc3ccc(C(=O)N4CCC5(CC4)OCCO5)cc32)c1 | - | - | ? | 20.6µM | -
CCOCCCNC(=O)C1c2cc(OC)c(OC)cc2C(=O)N2CCCCC12 (configuration not stated) | 0 | 0 | 0 | 0 | 0
O=c1c2ccccc2nc(/C=C/c2cccc3ccccc23)n1-c1ccc(Cl)cc1 | - | - | 20.6µM | 25.9µM | -
C[C@]12CC[C@H]3[C@@H](CCC4=CC(=O)CC[C@@]43C)[C@@H]1CC[C@@H]2C(=O)CO | 0 | 0 | ? | 10.3µM | ?
CCOP(=O)(OCC)/C(=N/OC(=O)c1ccc(OC)cc1)C(N)=O | ? | 0 | 0 | ? | 0
N#CC1c2ccccc2-n2nncc2CN1Cc1cc(Cl)cc(Cl)c1 (configuration not stated) | 6.5µM | -102 | 1.6µM | 1.8µM | 8.2µM
CCC[C@@H]1CC2=CC(=O)CC[C@]2(C)[C@@H]2CC[C@@]3(C)[C@H](CC[C@]3(O)CCC(=O)O)[C@H]12 | - | - | 0 | 0 | -
COc1ccccc1N1CCN(S(=O)(=O)c2ccc3c(c2)oc(=O)n3C)CC1 | 0 | 0 | 0 | ? | 0
Cc1cc(OCC(=O)N2CCC(C(=O)O)CC2)c2c3c(c(=O)oc2c1)CCCC3 | 0 | 0 | 0 | 0 | 0
c1ccc2c(c1)Sc1ccccc1N2C[C@@H]1CN2CCC1CC2 | - | - | 0 | 0 | -
CC(=O)N1Cc2cnnn2-c2ccccc2C1C#N (configuration not stated) | 0 | 0 | 0 | 0 | 0
CC(C)(O)[C@@H]1[C@H]2OC(=O)[C@@H]1[C@]1(O)C[C@H]3O[C@]34C(=O)O[C@H]2[C@]14C | - | - | 0 | 0 | -
CCOC(=O)c1sc(/N=C/c2c(O)n(-c3cccc(C)c3)c(=O)[nH]c2=O)c(C#N)c1C | 0 | 0 | 0 | 0 | 0
CNc1ccc(C(=O)CC(O)CCC(C)C2OC(=O)CC(O)CC(=O)CC(O)CC(O)CC(O)CC(O)CC3(O)CC(O)C(C(=O)OC)C(CC(O[C@@H]4O[C@H](C)[C@@H](O)[C@H](N)[C@@H]4O)/C=C/C=C/C=C/C=C/C=C/C=C/C=C/C2C)O3)cc1 (some centres not stated) | - | - | 0 | 0 | -
COC(=O)C1=C(c2ccc3ccccc3c2)C[C@@H]2CC[C@H]1N2C(=O)NCCNC(C)=O | 0 | 0 | 0 | 0 | 0
CCOc1ccccc1NC(=O)c1cccn(Cc2ccccc2C)c1=O | - | - | 0 | 0 | -
CCOP(=S)(OCC)SCSP(=S)(OCC)OCC | 0 | 0 | 0 | ? | 0
CN(C)C(=O)Oc1ccc2c(c1)O/C(=C\c1cccc(Cl)c1)C2=O | 0 | -61.0 | 0 | 0 | 0
CCCCn1c(NC(=O)c2ccc(Br)o2)c(C(=O)OCC)c2nc3ccccc3nc21 | 0 | 0 | ? | 20.6µM | ?
O=C1C(Cl)=C(Cl)C(=O)C(Cl)=C1Cl | - | - | 4.61µM | 2.91µM | -
COc1ccc(S(=O)(=O)N(C)C[C@H]2OCCCC[C@H](C)Oc3ccc(N(C)C)cc3C(=O)N([C@H](C)CO)C[C@@H]2C)cc1 | 0 | 0 | ? | ? | 0
CC(=O)c1ccc(OC(=O)N(C)c2ccccc2)cc1 | 0 | 0 | 0 | 0 | 0
Clc1ccccc1Cl | - | - | 0 | 0 | -
CCOc1ccccc1NC(=O)NCc1ccc2c(c1)CCN2C(=O)c1ccccc1 | - | - | 23.1µM | 16.4µM | -
CCCn1c2ccccc2c2nnc(SCC(=O)Nc3cccc(C(C)=O)c3)nc21 | - | - | ? | 15µM | -
